# Only some compounds are listed: those with a hit (about 12% of all), similar ones and a draw of the others.
# PLK1 PBD inh = blocks phosphopeptide binding to human PLK1 polo-box domain; Plk1 PBD binding of FITC phosphopeptide, fluorescence polarization; 360,000 compounds, 2.8% hits; Potency, µM, inactives show max response, negative = inhibition, usual class: inhibitors; P53350; further: series mostly up to about 57 µM; nearly all actives have a fitted effect of over 65% in size
# Target sequence (P53350 whole entry, looked up, the tested form may be a part): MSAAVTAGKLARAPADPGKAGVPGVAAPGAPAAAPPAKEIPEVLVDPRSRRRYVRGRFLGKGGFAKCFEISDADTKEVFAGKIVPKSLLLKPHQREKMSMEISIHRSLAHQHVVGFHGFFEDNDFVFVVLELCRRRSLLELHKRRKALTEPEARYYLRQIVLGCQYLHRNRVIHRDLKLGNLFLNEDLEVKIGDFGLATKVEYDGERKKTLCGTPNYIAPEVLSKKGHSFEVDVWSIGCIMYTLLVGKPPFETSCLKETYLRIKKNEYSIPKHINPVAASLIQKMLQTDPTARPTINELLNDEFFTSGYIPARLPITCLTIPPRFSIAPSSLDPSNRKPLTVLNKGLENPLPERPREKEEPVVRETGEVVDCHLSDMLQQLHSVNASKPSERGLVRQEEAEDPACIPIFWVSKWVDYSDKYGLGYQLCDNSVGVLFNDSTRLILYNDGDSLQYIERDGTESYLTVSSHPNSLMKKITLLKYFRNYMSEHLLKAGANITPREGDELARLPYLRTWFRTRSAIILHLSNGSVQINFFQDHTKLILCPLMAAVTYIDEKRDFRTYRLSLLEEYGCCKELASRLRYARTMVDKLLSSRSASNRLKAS
# Sfp inh = blocks B. subtilis Sfp PPTase activity | Q9F4F7 | Biochemical Sfp PPTase activity, qHTS | Potency, µM, inactives show largest response in the series, negative = inhibition, most hits filed as inhibitors | 310,000 compounds, 3.5% hits;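 further: the enzyme is Sfp with the accession as filed and its product quenches rhodamine fluorescence; 0% = enzyme reaction without inhibitor and -100% = no enzyme wells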
#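 Fluorescence-quenching assay: 15 nM Sfp-PPTase preincubated 15 min at room temperature with compound, then 5 uM rhodamine-CoA and 12.5 uM BHQ-2-labelled YbbR peptide added. Fluorescence (ex 525/em 598 nm) read at start and after 30 min; difference gives rate.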
# VP16 counter = counter-screen for ROR gamma inhibitors: Gal4-VP16 reporter; 310,000 compounds, 3.5% hits; Potency, µM (titrated, usually from 53.6 µM), inactives show top-dose activity, negative = inhibition, actives largely listed as inhibitors; Drosophila S2 Gal4-VP16 UAS-luciferase, luminescence, 20 h; AID 2546;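 further: Gal4-VP16 expression switched on by copper sulfate through the metallothionein promoter; nearly all actives have a fitted effect of over 50% in size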
# ALDH1A1 inh = inhibitors of human aldehyde dehydrogenase 1A1; Purified ALDH1A1, NADH fluorescence, propionaldehyde substrate; Potency, µM (highest dose often 75.3 µM), for inactives: top-dose activity, negative = inhibition, usual class: inhibitors; 220,000 compounds, 7.3% hits; AID 1030; active means well fitted inhibition curve with a large enough effect, not every such curve was filed as active; inconclusive means small, poorly fitted or top-dose-only effect, or another doubt; inactive means no such curve, though single readings can be large or run the other way;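 further: plate controls were no enzyme wells and a reference inhibitor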
# RORgamma inh = inhibitors of mouse ROR gamma transcriptional activity. 310,000 compounds, 5.4% hits. AID 2551. Drosophila S2 Gal4-RORgamma UAS-luciferase reporter, 20 h. Potency, µM (doses to about 53.6 µM), without a hit: top-dose activity change, negative = inhibition, hits mostly inhibitors; further: nearly all actives have a fitted effect of over 60% in size
#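 Schneider cells (Drosophila), stable Gal4 DBD–ROR gamma + UAS-luc; 1 hr cmpd preincubation; Cu2+ induction 700 uM final; 20 hr ambient; luminescence.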
# Active calls of the source: *; ? = inconclusive; . = no result shown; ! = not active in a repeat; [ ] = another dose, or the depositor's remark. Unless noted, the call rests on the fitted dose curve; in most records, active means well fitted curve in the direction sought with a large enough effect; inconclusive means small, poorly fitted or top-dose-only effect, or another doubt; inactive means no such curve, though single readings can be large; an effect the other way counts as inactive or inconclusive. Unless noted, on the % scale 0 is the no-effect control and ±100 the full control effect; potency means the concentration at half of the fitted maximal effect.
SMILES,PLK1 PBD inh,Sfp inh,VP16 counter,ALDH1A1 inh,RORgamma inh
Cc1ccc(-n2c(-c3ccncc3)n[nH]c2=S)c(C)c1,-10%,-26%,?,-13%,11µM*
CCN(CC)C(=O)c1cc([N+](=O)[O-])cc2c1-c1ccc([N+](=O)[O-])cc1C2=C(C#N)C#N,9.5µM*,71µM*,20µM*,.,?
CCOC(=O)N1CCN(C(=O)CSCc2nc(-c3ccccc3F)oc2C)CC1,-25%,-1%,-10%,22µM*,37%
O=C(C(Cl)Cl)N1CCN(Cc2ccccc2)CC1,0%,0%,-16%,1.8µM*,-13%
CCCCn1c(C)cc2c(c1=O)C1O[C@](c3ccsc3)(Cc3cc(OC)c(OC)cc31)O2,.,-9%,-5%[10 µM],.,-3%[10 µM]
Cc1ccccc1-c1cc2nc(NCc3ccccc3F)n(C)c(=O)c2s1,-14%,.,.,.,.
COc1ccc(-n2c(=O)c(C)nc3cnc(N4CCNCC4)nc32)cc1,.,14%,-6%,?,-24%
O=c1ccn([C@@H]2O[C@H](CNCc3ccccc3OCc3ccc(Cl)cc3Cl)[C@@H](O)[C@H]2O)c(=O)[nH]1,-10%,.,.,.,.
COC(=O)c1ccccc1NC(=O)CSc1nc2ccsc2c(=O)n1CCCCC(=O)O,-13%,.,.,.,.
O=C(c1cccc(OC2CCN(Cc3ccc(F)cc3)CC2)c1)N1CCCC1,21µM*,16%,2%,.,-17%
Cc1ccc(S(=O)(=O)NC(C)CCc2ccccc2)cc1 (stereo not drawn),1%,-5%,4%,25µM*,-3%
Cc1cccc2cc(CN(CC3CCCO3)C(=O)NC3CCCCC3)c(=O)[nH]c12 (stereo not drawn),-9%,4%,-6%,-7%,16%
C=CCn1c(Cc2ccccc2)nnc1SCc1nc2ccccc2c(=O)[nH]1,-13%,-20%,20%,-11%,17%
COc1ccc(C(=O)Nc2nc3ccc(OC)cc3s2)cc1,-2%,-6%,4.5µM*,.,1.4µM*
O=C(NNC(=S)NC(=O)c1cccnc1)c1ccc(Cl)cc1,-27%,1%,?,?,10µM*
CCN(CC(=O)NC(C)C)Cc1nc2sc3c(c2c(=O)[nH]1)CCC3,0%,-7%,4.5µM*,-3%,1.1µM*
CCOc1ccc(CC(=O)OCN2C(=O)c3ccccc3C2=O)cc1,?,89µM*,1%,?,29%
CNC(=S)NNC(=O)c1ccc(C(C)(C)C)cc1,-12%,8%,?,-10%,2.2µM*
Cc1ccccc1CS(=O)(=O)c1ccc(C(=O)N2CCC(C)CC2)cc1[N+](=O)[O-],-4%,8%,6%,-3%,9%
O=c1cc2c(c(-c3ccccc3)n1Cc1ccccc1)[C@@H](CCO)NC2,-11%,.,.,.,.
Cc1nc(C(F)(F)F)ccc1C(=O)N1CCCCCC1(C)C(=O)NCC(C)C (stereo not drawn),-8%,.,.,.,.
N#CC(C#N)=C1NC(N)=C(C#N)C(c2ccccc2)=C1C#N,.,56µM*,-11%,.,2%
CCOC(=O)NC1(Nc2ccc(C)cc2)Oc2ccccc2O1,0%,35µM*,?,13%,-20%
CCN(CC)c1ccc(/C=N/N2CC(=O)NC2=S)cc1,-21%,.,.,.,.
O=C(O)c1cccc(Cn2c(Cl)c(/C=N/NC(=O)c3ccccc3Cl)sc2=O)c1,-3%,7%,2%,?,-32%
SMILES,PLK1 PBD inh,Sfp inh,VP16 counter,ALDH1A1 inh,RORgamma inh
FC(F)(F)c1ccccc1Cc1c(-c2ccco2)nc2ccc(Br)cn12,27µM*,.,.,.,.
CC(C)NC(=O)N1CCC2(CC1)CCN(C(=O)c1csnn1)CC2,.,14%,9%,2%,1%
CC1CCCCN1S(=O)(=O)c1ccc(N(C(=O)c2cnccn2)C(C(=O)NC2CCCCC2)c2cccs2)cc1 (stereo not drawn),-7%,-7%,4%,8.9µM*,7%
Cn1c(=O)c(Nc2ccc(Cl)cc2)c2c3c(cccc31)C(=O)c1ccccc1-2,13µM*,-15%,9%,14%,9%
COc1cc(/C=N/NC(=O)c2cccc3ccccc23)cc(OC)c1OC,30µM*,-9%,?,.,28%
Cc1ccc(C(=O)NCCc2cccs2)cc1,0%,19%,5.6µM*,0%,?
C=C1C[C@H]2[C@@H]3CCc4cc(OC)ccc4[C@H]3CC[C@]12C,5%,.,.,.,.
CC1=CC2=NC(=O)/C(=C\c3ccc(-c4cccc(Cl)c4)o3)C(=N)N2O1,1%,-6%,-19%,?,?
COc1ccc(C(=O)/C(=C/O)N=Nc2ccc(F)cc2)cc1,-4%,-4%,?,4µM*,?
O=C(c1ccccc1)N1N=C(c2ccccc2)CC1(O)C(F)(F)F (stereo not drawn),-8%,0%,-18%,.,-24%
CCOc1ccc(NCC(=O)Nc2ccc(Cl)cc2C)cc1,-18%,7%,-5%,3.5µM*,23%
CC1CCC2C(=O)N3C(CCC(C)C3c3ccccc3Br)C(=O)N2C1c1ccc(C#CCN(C)C)cc1 (stereo not drawn),.,18%,-1%[10 µM],3.5µM*,10%[10 µM]
Cc1ccc(-c2ccc(OC(=O)c3ccc(=O)[nH]c3)c(C)c2)cc1,5%,12%,0%,.,16%
O=C1NC(=S)N/C1=C/c1cccc([N+](=O)[O-])c1O,-16%,-17%,-14%,22µM*,?
COc1ccc(C(=O)/C=C/c2ccc(N3CCCCC3)c([N+](=O)[O-])c2)cc1,-3%,15%,12%,4.5µM*,?
COc1ccc(C2CCCCC2SCC(=O)O)cc1OC (stereo not drawn),3%,.,.,.,.
Cc1ccsc1-c1n[nH]c(=S)n1CC(C)C,-21%,?,6.3µM*,25µM*,2.8µM*
CCOc1ccc(-c2c(C(=O)N/N=C/c3ccoc3)nnn2-c2nonc2N)cc1,-12%,9%,?,.,?
O=C1C(Cl)=C(N2CCN(c3ccccc3[N+](=O)[O-])CC2)C(=O)c2ccccc21,?,-9%,?,7.1µM*,-93%
Cc1ccc(-n2c(Cc3ccccc3)n[nH]c2=S)c(C)c1,-8%,2%,?,5%,1.6µM*
Cc1ccc(C(=O)Nc2nc(-c3ccco3)c(-c3ccco3)s2)o1,-30%,.,.,.,.
c1ccc(-c2cc(-c3ccccc3)n3ncnc3n2)cc1,-6%,4%,4%[10 µM],?,-20%
COc1ccc(C(C)(NC(C)=O)c2nc(-c3cccc(F)c3)cs2)cc1 (stereo not drawn),-1%,.,.,.,.
CC(C)(C)c1ccc(C(=O)NCc2nnc(SCC(=O)N3CCCC3)o2)cc1,-11%,.,.,.,.
CC(=O)c1cc(CN2CCC(N3CCC(C(=O)N4CCCC4)CC3)CC2)cs1,-4%,22µM*,-3%,-9%,0%
N#Cc1ccc2c(c1)C[C@]1(CCCCN3C(=O)c4ccccc4C3=O)Oc3cc(-c4ccccc4)oc(=O)c3[C@H]2O1,.,7%,-8%[10 µM],.,2%[10 µM]

# Source: PubChem BioAssay (National Center for Advancing Translational Sciences (NCATS))
